The text below walks through data of PubChem BioAssay (NCI).

Some test systems named below: HT29 colon; SNB-75 CNS; U251 CNS; PC-3 prostate; SK-MEL-5 melanoma; UACC-62 melanoma; LOX IMVI melanoma; SK-MEL-28 melanoma; SNB-19 CNS.
Holding throughout (assay): NCI-60 one-dose screen, 48 h (100 = growth as untreated, 0 = no growth, -100 = all killed)
Holding throughout (conditions): 10 µM unless noted

Compounds without any hit were thinned out: in the full panel of roughly 83,000, 20% have a hit.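 Each cell line was grown in a 96-well plate and treated with one concentration of compound for 48 hours. Values below 10 were considered active.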 A number with no mark means an inactive call. Active and inactive are the calls of the source.

With `CCN(CC)Cc1cc(Nc2ccnc3ccc(OC)cc23)ccc1O`, the growth in the assay on HT29 colon is -24.3% (active); with SNB-75 CNS, 101%; with U251 CNS, 35%; in the assay on PC-3 prostate, 39.8%; with SK-MEL-5 melanoma, 50.4%; in the assay with UACC-62 melanoma it was 87.7%. Besides, the growth in the assay on LOX IMVI melanoma is 4.78% (active); in the assay with SK-MEL-28 melanoma it was 105%.
As for `OC(CCCCCCCCC(O)CN1CCc2ccccc2C1)CN1CCc2ccccc2C1` (stereo not drawn), the growth with HT29 colon is 114%; in the assay with SNB-75 CNS, 95.4%; in the assay with SNB-19 CNS, 105%; with U251 CNS, 101%; in the assay on PC-3 prostate, 98.9%; with SK-MEL-5 melanoma, 95.2%. Besides, the results for the growth with UACC-62 melanoma, with LOX IMVI melanoma and in the assay with SK-MEL-28 melanoma were 101%, 96.4% and 108%, respectively.
As for `O=C1CCCN1C(O)CCN(Cc1ccccc1)Cc1ccc(Cl)cc1` (stereo not drawn), the growth in the assay on HT29 colon was 98.4%; in the assay on SNB-75 CNS, 101%; in the assay on SNB-19 CNS it was 104%; in the assay on U251 CNS, 102%; in the assay with PC-3 prostate it was 95.1%; in the assay on SK-MEL-5 melanoma it was 106%. The results for the growth in the assay on UACC-62 melanoma, in the assay on LOX IMVI melanoma and in the assay on SK-MEL-28 melanoma were 102%, 97.2% and 115%, respectively.
In the case of `COc1ccc(C(=O)OC2C(OC3C(O)COC(O[C@H]4C[C@H]5[C@@H]6CC=C7C[C@@H](O)CC[C@]7(C)[C@H]6CC[C@]5(C)[C@H]4[C@H](C)C(=O)CCC(C)C)C3OC(N)=O)OCC(O)C2O)cc1` (stereo partly drawn), the growth was 4.99% (active) in the assay with HT29 colon; -10% (active) in the assay on SNB-75 CNS; -28.2% (active) in the assay with SNB-19 CNS; -53.3% (active) in the assay on U251 CNS; -28.1% (active) with PC-3 prostate; -86.8% (active) with SK-MEL-5 melanoma. For the same molecule, the growth with UACC-62 melanoma was -57.7% (active); in the assay on LOX IMVI melanoma it was -58.3% (active); with SK-MEL-28 melanoma, -59.1% (active).
Turning to `C=CCN(CC#N)CC=C`, the growth was 94.5% with HT29 colon; 96.2% in the assay with SNB-75 CNS; 109% with SNB-19 CNS; 100% in the assay on U251 CNS; 91% in the assay with PC-3 prostate; 94.9% with SK-MEL-5 melanoma. The growth in the assay on UACC-62 melanoma was 102%; with LOX IMVI melanoma it was 101%; in the assay on SK-MEL-28 melanoma, 104%.
Consider `O=C(Nc1cccc(-n2ccc3c(NC(=O)c4ccccc4)nccc32)c1)c1ccc(N2CCOCC2)c(C(F)(F)F)c1`, for which the growth in the assay with HT29 colon was 2.15% (active); in the assay on SNB-19 CNS, 43.3%; in the assay with U251 CNS it was 15.5%; in the assay on PC-3 prostate, 23.7%; in the assay with SK-MEL-5 melanoma, -68.6% (active); in the assay on UACC-62 melanoma it was 40.1%. Also, the growth in the assay on LOX IMVI melanoma is 9.86% (active); in the assay with SK-MEL-28 melanoma, 32.8%.
`CCN(C(=O)CCl)C(C)(C)C(SSSC(c1ccc(Cl)cc1)C(C)(C)N(CC)C(=O)CCl)c1ccc(Cl)cc1` (stereo not drawn): the growth in the assay on HT29 colon was 18%; in the assay on SNB-75 CNS it was 84.3%; with SNB-19 CNS, 117%; in the assay with U251 CNS, 63.5%; in the assay with PC-3 prostate it was 63.3%; with SK-MEL-5 melanoma it was 73.5%. The growth is -2.54% (active) with UACC-62 melanoma, 66.6% in the assay on LOX IMVI melanoma and -24.6% (active) with SK-MEL-28 melanoma.
Turning to `CC(C)(CCc1ccccn1)C(=O)CCCc1ccccn1`, the growth in the assay with HT29 colon was 97%; in the assay on SNB-75 CNS, 102%; in the assay on SNB-19 CNS it was 94%; in the assay with U251 CNS it was 100%; in the assay with PC-3 prostate, 89%; in the assay with SK-MEL-5 melanoma, 104%. Besides, the growth with UACC-62 melanoma was 89.8%; with LOX IMVI melanoma, 94.2%; in the assay with SK-MEL-28 melanoma, 115%.
For the molecule `Nc1c(Br)cc2c(c1Br)Cc1cc(Cl)ccc1-2`, the growth is 111% with HT29 colon; 72.4% in the assay with SNB-75 CNS; 88.5% in the assay with SNB-19 CNS; 101% in the assay on U251 CNS; 82.6% in the assay on PC-3 prostate; 90.5% in the assay on SK-MEL-5 melanoma. In addition, the growth was 96.2% in the assay with UACC-62 melanoma, 89.3% in the assay on LOX IMVI melanoma and 98.6% in the assay with SK-MEL-28 melanoma.
For `O=C(O)c1ccccc1Oc1cc(-c2ccco2)nc(OCCN2CCOCC2)n1`, the growth with HT29 colon is 92.5%; with SNB-75 CNS it was 92.4%; in the assay with SNB-19 CNS, 96.9%; in the assay on U251 CNS, 113%; with PC-3 prostate it was 127%; with SK-MEL-5 melanoma, 99.9%. Moreover, the values for the growth in the assay with UACC-62 melanoma, in the assay on LOX IMVI melanoma and in the assay on SK-MEL-28 melanoma were 98.9%, 99.5% and 106%, respectively.
On to `COc1cc(C)c(Cl)cc1C1=NN(c2ccc(S(N)(=O)=O)cc2)C(/C=C/c2ccccc2)C1` (stereo not drawn), for which the growth with HT29 colon was 23.2%; in the assay with SNB-75 CNS it was 65.2%; in the assay with SNB-19 CNS, 38.6%; in the assay with U251 CNS, 18.3%; with PC-3 prostate, 7.54% (active); in the assay with SK-MEL-5 melanoma, 64.9%. The growth in the assay with UACC-62 melanoma was 39.8%; with LOX IMVI melanoma, 51.6%; with SK-MEL-28 melanoma it was 88.1%.
Turning to `CC(C)CCSc1nc(-c2ccc(F)cc2)c(C#N)c(N2CCCCC2)n1`, the growth in the assay on HT29 colon was 83.2%; in the assay on SNB-75 CNS, 94.2%; with SNB-19 CNS, 102%; with U251 CNS it was 93.6%; in the assay with PC-3 prostate it was 89.2%; in the assay on SK-MEL-5 melanoma it was 95.8%. Further, the growth in the assay with UACC-62 melanoma is 70.3%; in the assay with LOX IMVI melanoma it was 93%; in the assay with SK-MEL-28 melanoma, 96.3%.
Consider `CC(=O)c1ccc(Br)c([N+](=O)[O-])c1`, for which the growth is 98% with HT29 colon; 92.7% with SNB-75 CNS; 104% in the assay on U251 CNS; 104% with PC-3 prostate; 99.9% in the assay on SK-MEL-5 melanoma; 111% in the assay on UACC-62 melanoma. Besides, the growth in the assay on LOX IMVI melanoma is 90%; in the assay with SK-MEL-28 melanoma, 118%.
On to `CS(=O)(=O)c1ccc(C(=O)N/N=C/c2ccccc2O)cc1`, for which the growth was 43.6% in the assay with HT29 colon; 77.8% in the assay on SNB-75 CNS; 45.4% with SNB-19 CNS; 27.8% in the assay on U251 CNS; 54.3% in the assay on PC-3 prostate; 32.2% in the assay on SK-MEL-5 melanoma. For the same molecule, the growth in the assay with UACC-62 melanoma was 16.4%; with LOX IMVI melanoma it was 21.4%; in the assay on SK-MEL-28 melanoma, 55.9%.
